POLK inh: qHTS for Inhibitors of Polymerase Kappa | DNA polymerase kappa (Homo sapiens), Q9UBT6 | purified Pol kappa, fluorescent DNA synthesis assay, 10 min | Potency, µM (doses to about 107 µM), inactives show at the highest dose activity, negative = inhibition, most hits filed as inhibitors | 400,000 tested, 0.53% active | AID 588579, 2011; further: on the % scale 0 is the no-effect control and ±100 the full control effect
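Kinetic fluorescence screen: compound preincubated 15 min RT with 10 nM enzyme; 50 nM substrate (final) initiates; reads at 0/10 min.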
FEN1 inhibitor: qHTS Assay for the Inhibitors of Human Flap endonuclease 1 (FEN1). Recombinant FEN1 flap cleavage, fluorescence, 15 min. Potency, µM (titrated, usually from 114 µM), for the others: top-dose activity change, negative = inhibition, actives largely listed as inhibitors. 390,000 tested, 0.35% active; further: on the % scale 0 is the no-effect control and ±100 the full control effect; nearly all actives have a fitted effect of over 65% in size
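With each library titrated from low to high concentration, compounds met 10 nM FEN1 for 15 min at room temperature before 50 nM substrate was added; readings at 0 and 15 min fed four-parameter Hill curve fits.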
Pol iota inh: qHTS for Inhibitors of Polymerase Iota. DNA polymerase iota (Homo sapiens), Q9UNA4. Pol iota fluorescent replication assay, 10 min. 390,000 tested, 1% active. Potency, µM (highest dose often 115 µM), without a hit: top-dose activity, negative = inhibition, usual class: inhibitors
Target sequence (Q9UNA4 whole entry, looked up): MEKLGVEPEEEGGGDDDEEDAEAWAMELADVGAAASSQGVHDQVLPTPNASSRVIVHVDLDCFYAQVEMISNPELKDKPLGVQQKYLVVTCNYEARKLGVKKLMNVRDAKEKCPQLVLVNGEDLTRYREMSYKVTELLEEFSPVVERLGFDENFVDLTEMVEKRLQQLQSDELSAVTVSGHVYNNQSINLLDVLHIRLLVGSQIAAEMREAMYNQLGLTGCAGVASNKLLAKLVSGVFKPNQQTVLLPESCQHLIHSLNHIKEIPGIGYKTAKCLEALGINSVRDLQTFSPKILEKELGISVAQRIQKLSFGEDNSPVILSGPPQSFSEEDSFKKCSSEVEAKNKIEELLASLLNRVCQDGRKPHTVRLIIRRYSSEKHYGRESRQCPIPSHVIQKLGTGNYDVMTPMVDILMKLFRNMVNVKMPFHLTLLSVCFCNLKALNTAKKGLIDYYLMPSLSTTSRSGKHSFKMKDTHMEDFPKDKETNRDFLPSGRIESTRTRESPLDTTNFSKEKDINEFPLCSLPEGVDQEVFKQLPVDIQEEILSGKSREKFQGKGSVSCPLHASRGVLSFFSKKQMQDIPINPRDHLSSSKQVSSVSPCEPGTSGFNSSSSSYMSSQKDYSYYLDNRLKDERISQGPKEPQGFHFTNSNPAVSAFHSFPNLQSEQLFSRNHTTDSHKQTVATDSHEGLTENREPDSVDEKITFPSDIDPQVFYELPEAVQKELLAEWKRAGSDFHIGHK
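Fluorescent replication assay read twice, at 0 min and 10 min after adding 50 nM (final) substrate. Enzyme (10 nM) and compounds were first incubated 15 min at room temperature; enzyme-free buffer wells were negative controls.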
WRN helicase inh: qHTS for Inhibitors of WRN Helicase. Potency, µM (series often up to 114 µM), for inactives: top-dose activity change, negative = inhibition, usual class: inhibitors. WRN helicase unwinding, fluorescent forked duplex, kinetic. Bifunctional 3'-5' exonuclease/ATP-dependent helicase WRN (Homo sapiens), Q14191. 360,000 tested, 0.46% active; further: on the % scale 0 is the no-effect control and ±100 the full control effect; nearly all actives have a fitted effect of over 55% in size
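WRN at 20 nM final was preincubated with compound for 15 min at room temperature; reaction started with 100 nM forked duplex oligonucleotide carrying fluorophore and quencher plus 2 mM ATP (final). Unwinding followed kinetically by red fluorescence (ex 525/em 598 nm).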
Pol beta inh: qHTS Assay for Inhibitors of DNA Polymerase Beta | P06746 | 340,000 tested, 1.3% active | Potency, µM (doses to about 114 µM), for the others: top-dose activity change, negative = inhibition, hits mostly inhibitors | Pol beta primer extension/strand displacement, fluorescence kinetic; further: on the % scale 0 is the no-effect control and ±100 the full control effect
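Preincubation: enzyme (10 nM) with compound, 15 min, RT. Reaction: substrate added to 50 nM final. Reads: 0 and 10 min. Analysis: normalized, Hill fit.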
Pol eta inh: qHTS for Inhibitors of Polymerase Eta. DNA polymerase eta (Homo sapiens), Q9Y253. recombinant Pol eta, fluorescent DNA replication assay. Potency, µM (top dose mostly 114 µM), without a hit: top-dose activity change, negative = inhibition, actives largely listed as inhibitors. 390,000 tested, 1.2% active; further: on the % scale 0 is the no-effect control and ±100 the full control effect
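Pol eta (10 nM) was preincubated with compounds for 15 min at room temperature, after which fluorescent replication substrate (50 nM final) was added to start the reaction. Fluorescence was read kinetically at 0 and 10 min.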
Active calls of the source: *; ? = inconclusive; . = no result shown; ! = not active in a repeat; [ ] = dose if it differs, or a comment. Hits are enriched below; roughly 2.4% of the tested compounds scored in any of these assays. The call rests on the fitted dose curve; in most records, active means well fitted curve in the direction sought with a large enough effect; inconclusive means small, poorly fitted or top-dose-only effect, or another doubt; inactive means no such curve, though single readings can be large; an effect the other way counts as inactive or inconclusive. Potency means the concentration at half of the fitted maximal effect.

SMILES | POLK inh | FEN1 inhibitor | Pol iota inh | WRN helicase inh | Pol beta inh | Pol eta inh
Cc1ccc(NC(=O)CC2Oc3ccccc3NC2=O)cc1C (configuration not stated) | 9% | 7% | 21% | . | 27% | -14%
COc1cc(C(C)C)c2c(c1)S(=O)(=O)N(COc1cc(=O)n3cccc(OCCN4CCCCC4)c3n1)C2=O | -19%[60.1 µM] | . | . | . | . | .
NS(=O)(=O)c1ccc(CCNc2nc3c(-c4cccc(F)c4)nnn3c3ccc(Cl)cc23)cc1 | 3% | 2% | 34% | . | ? | 89µM*
CN[C@@H]1[C@H](O[C@@H]2O[C@H](C)[C@@](O)(CO)[C@H]2O[C@H]2[C@H](O)[C@H](O)[C@H](N=C(N)N)[C@@H](O)[C@@H]2N=C(N)N)O[C@@H](CO)[C@H](O)[C@H]1O | -4%[60.1 µM] | . | . | . | . | .
CC(=O)N1CCc2cc(Br)cc(S(=O)(=O)N3CCC(C(=O)Nc4cccc(C)c4C)CC3)c21 | -23% | 19% | ? | . | 45µM* | -16%
Cc1cnc(C(=O)OCC(=O)c2csc(N3CCCCC3)n2)cn1 | -24% | -6% | ? | ? | 45µM* | 25µM*
Cc1cc(NC(=O)c2ccc(NC(=O)CCS(=O)(=O)c3cccs3)cc2)ccc1Br | 4% | 1% | 3% | . | ? | 16%
Cc1cccc(Cn2c(C)c(CNC3CCCCCC3)c(C(=O)O)c2C)c1 | -11% | -8% | -14% | . | 10% | -2%
O=Cc1ccc(O)cc1 | 1% | -3% | -2% | . | . | .
CCCCn1c(N)c(-c2nc3ccccc3o2)c2c([N+](=O)[O-])nn(CC)c(=O)c21 | -3% | -5% | -21% | -4% | 14% | 3.5µM*
O=C(NC1CCCC1)c1ccc(COCC(F)(F)C(F)F)o1 | -6% | 0% | 1%[58.9 µM] | 0% | 29% | -9%
NC(=O)[C@@H]1CCCCNc2c(I)cc([N+](=O)[O-])cc2C(=O)N[C@@H](CCC(=O)O)C(=O)N[C@@H](CO)C(=O)N1 | 50µM* | -3% | 18µM* | ? | 0% | 6.3µM*
C=CCn1c(SCC(=O)O)nnc1-c1cccc(Cl)c1 | -2% | 36% | ? | -10% | -3% | -15%
COc1ccc(-c2c(C#N)c(SCC(=O)Nc3ccc(C)c(C)c3)nc(C)c2C(=O)Nc2ccccc2)cc1OC | 0% | -9% | 22% | . | -27% | -24%
C[c-]1[c-](C)[c-](C)[c-](C)[c-]1C.[Fe].c1cc2nccc(N3CCCC3)[c-]2c1 (configuration not stated) | ? | ? | 10µM*! | -19% | 4.5µM*! | 20µM*!
O=C(COC(=O)c1ccc(S(=O)(=O)NCc2ccco2)cc1)Nc1ccccc1 | -16% | -2% | 35% | -6% | . | -15%
O=C1CC(c2ccccc2)=NN1c1nc(-c2ccccc2)cs1 | 40µM* | ? | 20µM* | 0%[11.6 µM] | 32µM* | -20%
O=[N+]([O-])c1cccc(CNC2CCCCCC2)c1 | 0% | -2% | 122% | 10% | 28µM* | -11%
O=c1[nH]c(Nc2ccc(F)cc2)cc2ccccc12 | -6% | 3% | 7.1µM* | -11% | -16% | 22µM*
COc1cccc(CNC(=O)CN2N=C(c3ccc(C)cc3)CCC2=O)c1 | -9%[60.1 µM] | 22% | -11% | . | -14% | 14%
COC1=CC(=O)C(O)=C(CCCCCCC/C=C/CCCCCCCC2=C(O)C(=O)C=C(OC)C2=O)C1=O | 20µM* | 20µM* | 7.9µM* | 35µM* | . | 3.5µM*
COc1ccc(NC(C)=O)cc1S(=O)(=O)N1CCN(Cc2cccs2)CC1 | -42% | -1% | ? | -12% | . | 25µM*
COc1cc2c(NC3CCN(C)CC3)nc(N3CCCN(C)CC3)nc2cc1OCC1CCCNC1 (configuration not stated) | -17% | 20µM* | -22% | . | . | .

Screening results (PubChem)
